According to the antibiotic and cytotoxicity screens of Wong et al. (2023):
Out of some 39,000 compounds screened, about 3,300 (8.5%) were called active. Many of the other results were omitted from the sample, so actives are more common in it than they were.

System: HepG2
Test: cytotoxicity call (relative viability < 0.9)
Settings: 10 µM

| Compound | cytotoxicity call |
| --- | --- |
| C[C@@H]1CCCCO[C@@H](CN(C)Cc2ccc(C(F)(F)F)cc2)[C@H](C)CN([C@H](C)CO)C(=O)c2cc(NC(=O)Nc3ccc(F)cc3)ccc2O1 | inactive |
| COc1ccc(CN2C[C@@H](C)[C@H](OC)CN(C)C(=O)c3ccc(NC(=O)c4nc5ccccc5s4)cc3OC[C@@H]2C)cc1 | inactive |
| Cc1ccc(OC[C@@H](O)CN)c(C)c1 | inactive |
| Nc1cnn([C@H]2O[C@@H](COC(=O)c3ccccc3)[C@@H](O)[C@@H]2O)c(=O)n1 | inactive |
| C[C@H](CO)N1C[C@H](C)[C@H](CN(C)S(=O)(=O)c2ccccc2F)Oc2ncc(C#Cc3ccccc3)cc2C1=O | inactive |
| Cc1ccc(CN)s1 | inactive |
| O=C(Nc1cc(Cl)ccc1Cl)c1cc(Cl)ccc1NS(=O)(=O)c1ccc(Cl)c([N+](=O)[O-])c1 | active |
| CC(C)C#Cc1cnc2c(c1)C(=O)N([C@H](C)CO)C[C@H](C)[C@@H](CN(C)C(=O)c1ccc3c(c1)OCO3)O2 | inactive |
| O=C(C[C@H]1CC[C@@H]2[C@H](COC[C@H](O)CN2C(=O)Nc2cccc(F)c2)O1)NCc1ccccc1Cl | inactive |
| Cc1ccc(S(=O)(=O)Nc2ccc3c(c2)CC(=O)N([C@@H](C)CO)C[C@@H](C)[C@H](CN(C)Cc2ccc(C(F)(F)F)cc2)O3)cc1 | inactive |
| COC(=O)[C@@H](N)c1cccc(Cl)c1 | inactive |
| C[C@@H]1CN([C@@H](C)CO)C(=O)c2cccc(NS(C)(=O)=O)c2O[C@H]1CN(C)Cc1ccc2c(c1)OCO2 | inactive |
| C[C@@H]1CCCCO[C@@H](CN(C)S(=O)(=O)c2ccc(Cl)cc2)[C@@H](C)CN([C@@H](C)CO)C(=O)c2cc(NS(=O)(=O)c3ccccc3)ccc2O1 | inactive |
| C[C@@H]1CN([C@H](C)CO)C(=O)CCCn2nncc2CO[C@H]1CN(C)S(=O)(=O)c1ccc(Cl)cc1 | inactive |
| COc1ccc(S(=O)(=O)Nc2ccc3c(c2)C(=O)N([C@@H](C)CO)C[C@@H](C)[C@H](CN(C)C(=O)c2ccccc2)OCCCC[C@@H](C)O3)cc1 | inactive |
| C[C@H]1CN([C@@H](C)CO)C(=O)Cc2cc(NC(=O)Nc3ccccc3)ccc2O[C@H]1CN(C)Cc1ccc(Oc2ccccc2)cc1 | active |
| C[C@H]1CN([C@@H](C)CO)C(=O)Cc2cc(NS(=O)(=O)c3ccc(Cl)cc3)ccc2O[C@@H]1CN(C)Cc1ccc(C(F)(F)F)cc1 | active |
| C=CCCN(CC#C[C@H]1Oc2ccccc2S(=O)(=O)N2CCC[C@@H]12)S(=O)(=O)c1ccc(C)cc1 | active |
| CC(C)NC(=O)N(C)C[C@@H]1OCCCC[C@H](C)Oc2ccc(NC(=O)Nc3cccc4ccccc34)cc2C(=O)N([C@@H](C)CO)C[C@H]1C | inactive |
| Cc1noc(C)c1S(=O)(=O)Nc1ccc2c(c1)C(=O)N([C@@H](C)CO)C[C@@H](C)[C@H](CN(C)C(=O)Nc1cccc3ccccc13)OCCCC[C@H](C)O2 | inactive |

| Compound | cytotoxicity call |
| --- | --- |
| CCc1nnc(SCC(=O)OC)[nH]1 | inactive |
| C[C@H]1CCCCO[C@@H](CN(C)Cc2ccncc2)[C@@H](C)CN([C@@H](C)CO)C(=O)c2cc(NC(=O)Nc3ccc(F)cc3)ccc2O1 | inactive |
| C[C@@H]1CCCCO[C@H](CN(C)C)[C@@H](C)CN([C@H](C)CO)C(=O)c2cc(NC(=O)Nc3ccc(C(F)(F)F)cc3)ccc2O1 | inactive |
| C[C@H]1CN([C@@H](C)CO)C(=O)c2cccc(NC(=O)c3ccc(-c4nccs4)cc3)c2O[C@@H]1CN(C)Cc1ccc(Cl)c(Cl)c1 | inactive |
| COc1ccc(NC(=O)N(C)C[C@@H]2Oc3ncc(C#CCN(C)C)cc3C(=O)N([C@@H](C)CO)C[C@@H]2C)cc1 | inactive |
| Cc1ccccc1-c1ccc2c(c1)O[C@@H](CN(C)C(=O)Nc1ccc(C(F)(F)F)cc1)[C@@H](C)CN([C@@H](C)CO)S2(=O)=O | inactive |
| C[C@H](CO)N1C[C@H](C)[C@@H](CN(C)CC2CCCCC2)Oc2ccc(NC(=O)Nc3cccc4ccccc34)cc2C1=O | inactive |
| C[C@H]1CN([C@@H](C)CO)C(=O)Cc2cc(NC(=O)Nc3ccc(C(F)(F)F)cc3)ccc2O[C@@H]1CN(C)C(=O)Nc1cccc2ccccc12 | inactive |
| CC(C)(C)S(=O)N1Cc2cc(C(=O)NCc3ccc4c(c3)OCO4)nc(-c3cccc(-c4cccc(F)c4)c3)c2[C@H]1CCO (stereo not given in full) | active |
| O=C(O)[C@]1(O)C[C@H](O)[C@@H](O)[C@@H](O)C1 | inactive |
| NCCCCCc1nnc(SCC(N)=O)o1 | inactive |
| C[C@H]1CN([C@@H](C)CO)C(=O)c2cccc(NC(=O)C3CC3)c2O[C@H]1CN(C)Cc1ccc(Oc2ccccc2)cc1 | inactive |
| COCC(=O)Nc1ccc2c(c1)C(=O)N(C)C[C@@H](OC)[C@@H](C)CN(C(=O)c1ccccc1F)[C@@H](C)CO2 | inactive |
| Cc1nc2c(=O)n(C)c(=O)n(C)c2nc1Cl | active |
| CC(C)N1C[C@@H](CN(C)Cc2ccc(Oc3ccccc3)cc2)Oc2c(NC(=O)c3ccncc3)cccc2C1=O | active |
| C[C@H](CO)N1C[C@H](C)[C@@H](CN(C)Cc2ccc(Cl)c(Cl)c2)Oc2ccc(NC(=O)Nc3ccccc3)cc2CC1=O | inactive |
| COc1ccc(CC2c3cc(OC)c(OC)cc3CC[N+]2(C)CCC(=O)OCCCCCOC(=O)CC[N+]2(C)CCc3cc(OC)c(OC)cc3C2Cc2ccc(OC)c(OC)c2)cc1OC.O=S(=O)([O-])c1ccccc1.O=S(=O)([O-])c1ccccc1 (stereo not given) | inactive |
| N[C@H]1[C@H](CCCCC(=O)O)SC[C@@H]1N | inactive |
| C[C@H](CO)N1C[C@H](C)[C@@H](CN(C)C(=O)c2cccnc2)Oc2cc(-c3cccc(C#N)c3)ccc2S1(=O)=O | inactive |
| COc1ccc([C@@H]([C@H](Cc2ccccc2)OC(C)=O)N2C[C@@H](CC(=O)N(C)C)[C@@H]3[C@H]([C@@H]2Cc2ccccc2)N(C)O[C@H]3c2ccccc2)cc1 | inactive |

| Compound | cytotoxicity call |
| --- | --- |
| C[C@H]1CN([C@@H](C)CO)C(=O)c2cc(NC(=O)CCCN(C)C)ccc2O[C@@H]1CN(C)S(=O)(=O)c1ccc(Cl)cc1 | inactive |
| CCS(=O)(=O)NCC[C@H]1CC[C@H](NC(=O)C2CCOCC2)[C@H](CO)O1 | inactive |
| COc1ccc([Si](C)(C)[C@H]2[C@H](CCn3cc([C@H](O)c4ccccc4)nn3)O[C@@]3(C(=O)N(c4ccccc4)c4ccccc43)[C@@H]2C)cc1 | inactive |
| COCC(=O)N1CC(=O)N2[C@H](CO)[C@@H](c3ccc(C#Cc4cccnc4)cc3)[C@H]2C1 | inactive |
| C[C@@H]1CN([C@H](C)CO)C(=O)c2cccc(NC(=O)c3ccc(-c4nccs4)cc3)c2O[C@H]1CN(C)C(=O)Nc1ccc2c(c1)OCO2 | inactive |
| CCOC(=O)c1c(CN2CCN(Cc3ccccc3)CC2)n(-c2ccccc2)c2cc(Br)c(OC)cc12 | inactive |
| CC(=O)NCCCC[C@@H]1NC(=O)[C@@H]2C[C@H](C(=O)NCCCCCNC(=O)CS)[C@H](c3cccc(OCCO)c3)N2C1=O | inactive |
| COc1ccc([Si](C)(C)[C@@H]2[C@@H](CCO)O[C@]3(C(=O)N(Cc4ccc(N(C=O)c5ccccc5)cc4)c4ccccc43)[C@H]2C)cc1 | active |
| C[C@H](CO)N1C[C@H](C)[C@H](CN(C)S(=O)(=O)c2cccs2)Oc2ccc(NC(=O)CCN3CCOCC3)cc2CC1=O | inactive |
| C[C@@H]1CCCCO[C@H](CN(C)C(=O)C2CCCCC2)[C@@H](C)CN([C@@H](C)CO)C(=O)c2cc(NC(=O)CCC(F)(F)F)ccc2O1 | inactive |
| C[C@H](CO)N1C[C@H](C)[C@@H](CN(C)Cc2ccccc2)OCCCC[C@H](C)Oc2ccc(NC(=O)Nc3ccc(F)cc3)cc2C1=O | active |
| Cc1noc(C)c1NC(=O)N(C)C[C@H]1Oc2ccc(NS(C)(=O)=O)cc2CC(=O)N([C@@H](C)CO)C[C@@H]1C | inactive |
| C[C@@H]1CN([C@@H](C)CO)C(=O)c2cccc(NC(=O)NC3CCCCC3)c2O[C@@H]1CN(C)Cc1ccc(Oc2ccccc2)cc1 | inactive |
| C[C@H](CO)N1C[C@H](C)[C@H](CN(C)C(=O)NC2CCCCC2)OCCCC[C@H](C)Oc2ccc(NS(=O)(=O)c3ccccc3)cc2C1=O | active |
| C[C@@H]1CCCCO[C@H](CN(C)Cc2ccccc2)[C@H](C)CN([C@@H](C)CO)C(=O)c2cc(NC(=O)Nc3ccc(C(F)(F)F)cc3)ccc2O1 | active |
| C[C@@H]1CCCCO[C@@H](CN(C)C(=O)Nc2cccc3ccccc23)[C@@H](C)CN([C@H](C)CO)C(=O)c2cc(NC(=O)CCC(F)(F)F)ccc2O1 | inactive |
| CCCN(C)C[C@H]1OCCCC[C@@H](C)Oc2ccc(NS(=O)(=O)c3ccc(Cl)cc3)cc2C(=O)N([C@@H](C)CO)C[C@H]1C | active |
| C[C@H]1CCCCO[C@@H](CN(C)Cc2ccncc2)[C@@H](C)CN([C@@H](C)CO)C(=O)c2cc(NC(=O)Nc3cccc4ccccc34)ccc2O1 | inactive |
| O=C1CCC(=O)NCC/C=C/CCN1 | inactive |
| CN1C(=O)c2cc(NC(=O)c3cccs3)ccc2OC[C@@H]2O[C@@H](CC(=O)NCC(F)(F)F)CC[C@@H]21 | inactive |
